# Screening results (PubChem)
# HPGD inh = inhibitors of human 15-hydroxyprostaglandin dehydrogenase (HPGD); purified HPGD, NADH fluorescence kinetic, PGE2 substrate; Potency, µM, without a hit: at the highest dose activity change, negative = inhibition, hits mostly inhibitors; 150,000 compounds, 4.3% hits; P15428; note: potency is the fitted concentration of half-maximal effect
# Target sequence (P15428 whole entry, looked up): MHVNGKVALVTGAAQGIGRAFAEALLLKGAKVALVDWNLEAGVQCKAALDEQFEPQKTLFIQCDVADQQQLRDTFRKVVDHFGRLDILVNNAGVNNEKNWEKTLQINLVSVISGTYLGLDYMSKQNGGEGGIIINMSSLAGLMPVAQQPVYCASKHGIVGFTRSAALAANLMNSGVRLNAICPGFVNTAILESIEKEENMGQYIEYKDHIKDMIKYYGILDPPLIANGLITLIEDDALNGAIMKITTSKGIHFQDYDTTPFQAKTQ
#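 20 nM HPGD preincubated 15 min at room temperature with compound in 50 mM Tris-HCl pH 8, 0.01% Tween 20. Started with 1 mM NAD+ and 30 uM prostaglandin E2; NADH fluorescence (360/450 nm) read 5 times over 30-s intervals, last minus first.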
# ALDH1A1 block = inhibitors of human aldehyde dehydrogenase 1A1 | P00352 | Purified ALDH1A1, NADH fluorescence, propionaldehyde substrate | Potency, µM (doses to about 75.3 µM), inactives show at the highest dose activity, negative = inhibition, actives largely listed as inhibitors | 220,000 compounds, 7.3% hits | AID 1030;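 note: potency is the fitted concentration of half-maximal effect; plate controls were no enzyme wells and a reference inhibitor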
# PNC assembly inh = perinucleolar compartment assembly inhibition; PC3M PTB-GFP, PNC prevalence imaging, 16 h; stronger effect = lower value; activity change (PNC), negative = inhibition, % at 10 µM; 140,000 compounds, 3.1% hits; AID 2417;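 active = readout at or below -70, meaning at least 70% loss of cells showing the perinucleolar compartment, a nuclear body marking cancer cells; inconclusive = readout between -30 and a set limit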;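 note: plate controls were DMSO wells for no effect and camptothecin positive control wells for full effect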
#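 Compounds are pinned in duplicate onto adhered PC3M cells stably expressing GFP-tagged PTB and incubated 16 h at 37 C. Cells are then fixed, nuclei stained with Hoechst, and PNC-positive cells counted.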
# Numbers without * were called inactive; ? = inconclusive; nt = no result shown; ! = not active in a repeat; [ ] = another dose, or the depositor's remark. Sampled rows, rich in hits. Any-hit rate of the full collection: about 11%. Unless noted, calls come from the whole dose curve; as a rule, active = well fitted inhibition curve with a large enough effect (not every such curve was filed as active); inconclusive = small, poorly fitted or top-dose-only effect, or another doubt; inactive = no such curve, though single readings can be large or run the other way. Unless noted, % is set by controls: 0 for no effect and ±100 for the full control effect.
SMILES,HPGD inh,ALDH1A1 block,PNC assembly inh
NS(=O)(=O)c1ccc(Nc2nc(-c3ccc4ccccc4c3)cs2)cc1,-20.2%,-12.9%,18.8
Cc1noc(C)c1-c1ccc2ncnc(Nc3ccc(F)cc3)c2c1,nt,-14.7%,nt
COc1cc(NC(=S)NCCc2ccc(S(N)(=O)=O)cc2)c(OC)cc1Cl,nt,11.2µM*,nt
COc1ccc(/C=N/Nc2c(Cl)cc(Cl)cc2Cl)cc1CN1CCOCC1,-5.8%,-1.9%,-24.4
Cc1ccc2nc(C)c(C(=O)N/N=C/c3cccs3)n2c1,-11.5%,?,-12.3
Cc1cc(Cl)c(S(=O)(=O)NC2CCCCC2)cc1OCC(=O)Nc1nncs1,-2.3%,?,-118.9*
CN1CCN(Cc2nc3c(c(=O)[nH]c(=O)n3C)n2CCc2ccccc2)CC1,-0.7%,-4.8%,5.3
Cc1ccccc1N1CC(O)(c2ccccc2)[N+]2=C1SCC2 (stereo unspecified),-3.5%,12.6µM*,-23.1
COc1cccc(C2=CC(c3ccc(N(C)C)cc3)n3ncnc3N2)c1 (stereo unspecified),-20.0%,10µM*,?
Cc1cccc(NS(=O)(=O)c2cc(C(=O)O)ccc2Cl)c1,-7.8%,-2.8%,nt
CCOC(=O)c1ccc(NC(=O)c2ccccc2[N+](=O)[O-])cc1,-4.9%,?,16.7
Cc1cc(NC(=O)C2CCCC2)nc2c1c(=O)oc1ccccc12,-20.0%,14.1µM*,41.4
C[C@@H](C(=O)Nc1nc(-c2ccccn2)cs1)N1C(=O)C2CCCCC2C1=O (stereo partly specified),25.1µM*,12.6µM*,38.3
CCN(CC)CCCC(C)NC(=O)c1cccc(S(=O)(=O)N2CCc3ccccc32)c1 (stereo unspecified),nt,-1.7%,nt
C[N+]1(Cc2ccccc2)CCC(C(=O)OCC2CCCC2)CC1 (stereo unspecified),nt,2.4%,nt
COc1ccc(NC(=O)CSc2nnc(CNc3ccc(F)cc3)o2)c(OC)c1,-14.9%,-12.4%,-3.3
Cc1cc(C)cc(N2C(=O)CN(Cc3sccc3C)C2=S)c1,28.2µM*,0.4%,-27.7
O=C(COC(=O)c1ccccn1)Nc1ccccc1Cl,-2.1%,22.4µM*,0.0
CCC(C)c1ccccc1NC(=O)C1CCCO1 (stereo unspecified),-2.1%,0.5%,?
Cn1c(=O)cc(OCC(=O)NC2CCCCC2)c2ccccc21,-27.1%,?,14.0
OC[C@H]1O[C@@H](n2cnc3c(Nc4ccccc4)ncnc32)[C@H](O)[C@H]1O,-6.8%,?,nt
O=C(CSc1nc2ccccc2s1)Nc1cc(S(=O)(=O)N2CCOCC2)ccc1Cl,-31.3%,22.4µM*,-1.5
O=C(O)/C=C/C(=O)Nc1ccc(S(=O)(=O)N2CCCC2)cc1,nt,22.4µM*,nt
COc1cc(OC)c(C2=NOC(C(=O)N3CCN(C(=O)c4ccco4)CC3)C2)cc1Cl (stereo unspecified),nt,-12.1%,nt
CCOC(=O)c1[nH]c2ccc(OC)cc2c1NC(=S)N1CCN(c2cccc(Cl)c2)CC1,-17.1%,?,?
SMILES,HPGD inh,ALDH1A1 block,PNC assembly inh
C=CCc1ccc(OCCCN2CCCC(C)C2)c(OC)c1 (stereo unspecified),-11.1%,15.8µM*,?
Cc1ccc(S(=O)(=O)N(C)Cc2cc3ccccc3[nH]c2=O)cc1,-21.9%,2.5%,-98.7*
CC(C)(C)c1ccc(C(CC(=O)O)NC(=O)Cc2ccc(F)cc2)cc1 (stereo unspecified),nt,0.3%,nt
COC(=O)Cc1[nH]nc2c1C1(C(=O)N(Cc3ccc(Cl)cc3)c3ccccc31)C(C#N)=C(N)O2 (stereo unspecified),-4.1%,?,4.3
Cc1ccc(NC(=S)N/C(=N/S(=O)(=O)c2ccccc2)c2ccccc2)cc1,?,?,19.0
Cc1ccc(NC(=S)N(CCN2CCOCC2)Cc2ccccc2F)cc1,nt,-7.5%,nt
Cc1ccc(NC(=S)N/N=C2\CC3CC=CC23)c(C)c1 (stereo unspecified),nt,25.1µM*,nt
COc1cccc(/C=C/C(=O)N2CCN(c3n[nH]c(=O)[nH]c3=O)CC2)c1OC,nt,-0.4%,nt
COc1ccc(-c2nnc(SC)n2C)cc1,-12.0%,10.6%,26.3
COC(=O)c1sc(N2C(=O)c3oc4ccccc4c(=O)c3C2c2cccs2)nc1C (stereo unspecified),-9.7%,-4.4%,20.4
CCOC(=O)c1cc(-c2ccccc2)nn1-c1ccccn1,-19.8%,12.6µM*,?
CCn1c(SCC(=O)C(C)(C)C)nnc1-c1cnccn1,?,?,-100.0*
Cc1nn(-c2ccc(Cl)cc2)c2sc(C(=O)N3CCN(C(=O)c4ccco4)CC3)cc12,-12.9%,3.3%,-1.9
Cc1nc(OCc2c(C)noc2C)c2ccccc2n1,nt,3.4%,nt
Cc1cccc(-n2c(C)cc(C(=O)NC3CCCCC3)c2C)c1,0.708µM*,0.7%,?
COc1ccccc1NC(=O)c1ccc([N+](=O)[O-])cc1[N+](=O)[O-],nt,-2.1%,nt
NC(=O)C1(N2CCCCC2)CCN(C(=S)Nc2cc(F)cc(F)c2)CC1,nt,-5.7%,nt
Cc1cnc(CNc2cc(-c3cccc(NS(C)(=O)=O)c3)ncn2)cn1,nt,-6.7%,nt
Cc1ccc(/C=C/C2=C[C@]3(C)C[C@]2(C)[C@H](c2ccc(C)cc2)CC3=O)cc1,-5.4%,?,nt
COc1ccc2[nH]c(=O)c(CN(Cc3nnnn3Cc3ccco3)C3CCCCC3)cc2c1,?,?,-2.6
CN(C(=O)COC(=O)CCc1c[nH]c2ccccc12)C(c1ccccc1)c1ccccc1,-20.7%,2.9%,?
